# The whole screen tested about 230,000 compounds, of which about 310 (0.13%) were called active. About 2% were inconclusive and are not listed. Shown is part of a subset that was picked to be rich in actives. Where a call stands in place of a potency, no number is given. Values without a mark were called inactive. The call rests on the fitted dose curve; in most records, active means well fitted activation curve with a large enough effect; inconclusive means small, poorly fitted or top-dose-only effect; inactive means no such curve, though single readings can be large or run the other way.
# Experiment: qHTS Multiplex Assay to Identify Dual Action Probes in a Cell Model of Huntington: Cytoprotection (ATP); further: nearly all actives have a fitted effect of over 45% in size;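 on cytoprotection (ATP increase): toxic huntingtin expression switched on by the ecdysone agonist tebufenozide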
# Details: PC12 HTT-Q103 induced, ATP luminescence, 40 h; series mostly up to 56.4 µM
# From the text: NIH Chemical Genomics Center [NCGC]
# NIH Molecular Libraries Probe Production centers Network [MLPCN]
# Assay Submitter (PI): Wei Zheng
# Huntington's disease is a neurodegenerative disorder caused by a trinucleotide repeat expansion in Exon 1 of the Huntingtin gene. The CAG trinucleotide encodes glutamine and polyglutamine expansions cause cell death in selective areas of the brain. Huntington polyglutamine repeats have the tendency to form aggregates which are observable in later stages of the disease. The exact nature of the aggregates, whether toxic, protective, or insignificant, is unclear.
# A stable PC12 cell line containing a gene fusion of Exon 1 of the Huntingtin gene linked to GFP under the control of the inducible ecdysone promoter were used as the cell-based model of Huntington Disease for high throughput screening. Exon 1 of the Huntingtin gene contained an expansion of 103 polyglutamines (Q103) which, when expressed, caused cell death and distinct, bright GFP aggregates. The amount of cell death and the size and intensity of GFP aggregates increased over time and induction level. The cell death were quantified with a measurement of ATP content in the cells. A maximal 40-50% of cell death was observed when the Huntington gene was induced in this cell line.
# We optimized this assay in a homogeneous 1536 well format. A quantitative high throughput screen (qHTS) was conducted on the PC12 cells which were induced to express the toxic fusion construct. Small molecules which prevented cell death were identified by using a luminescent ATP quantification method (Perkin Elmer's ATPlite).
# PC12 cells stably containing a construct with an ecdysone inducible promoter expressing GFP fused to the exon 1 of HTTQ103 (Huntington protein which containing a 103 ployglutamine expansion) were used.
# NCGC Assay Protocol Summary:
# Sequence, Parameter, Description
# 1, Reagent, 5 uL 1500 cells/well 1536 TC treated White clear bottom plate
# 2, Compound, 23 nL Tebufenozide inducer (100 nM final) to all columns
# 3, Compound, 23 nL 40 uM to 0.5 nM Libraries
# 5, Reagent, 5 ul ATPLite cell death assay reagent
# 6, Detector, 4 sec integration with a Viewlux Luminescent
# Media consisted of phenol red free DMEM + 5% equine serum (Hyclone # SH30072.03 ), 5% supplemented Bovine Calf Serum (Hyclone # SH30074.03 ), 1x pen/strep, no G418
# Control columns: 1 = DMSO, 2= 2 uM teb dilns (1:1), 4 = 100 nM Teb inducer. Sample columns received 100 nM Teb.
# Potency means the concentration at half of the fitted maximal effect.
SMILES,cytoprotection (ATP increase),Potency
COc1cccc(NC(=O)CN(C)CC(=O)Nc2ccc3c(c2)CCC3)c1,19.6% [at 10 µM],–
O=C(NCCSCc1ccccc1)c1ccc(Cl)c(S(=O)(=O)N2CCOCC2)c1,–,0.398 µM (active)
Cc1cc2oc(=O)cc(-c3ccccc3)c2c(C)c1-c1ccc(OC(F)(F)F)cc1,inactive,–
COC(=O)N1C(/C=C/C=C/c2ccc(OC)cc2)=Cc2ccccc2C1CC(C)=O (stereo not given),-21.1% [at 10 µM],–
NC(=O)c1c(NC(=O)CSc2nc(N)cc(=O)[nH]2)sc2c1CCCC2,2.28% [at 10 µM],–
C=CC1(C)CC(=O)C2(O)C(C)(O1)C(OC(C)=O)C(O)C1C(C)(C)CCC(O)C12C (stereo not given),inactive,–
C=CCOC(=O)NC(c1ccc(F)c(F)c1)C(C(=O)COC)C(=O)OC (stereo not given),inactive,–
O=C1/C(=C/c2cccs2)SC(=S)N1C1CCS(=O)(=O)C1 (stereo not given),-20.7% [at 10 µM],–
CCN1C(=O)N[C@@H](CCc2ccccc2)C(C(=O)OC)=C1C,-1.46% [at 10 µM],–
COc1ccc(-c2nc3c(c4c2C[C@H](c2ccccc2)OC4)CN(S(=O)(=O)c2c(C)noc2C)CC3)c(C)c1,-10% [at 10 µM],–
C=CCN1c2ccccc2[C@]23C[C@@H](C(=O)OC)N(S(=O)(=O)c4ccc([N+](=O)[O-])cc4)C2=NC(C(=O)OC)=C(C(=O)OC)[C@H]13,-23.4% [at 10 µM],–
O=C(O)C[C@@H]1NC(=O)[C@H](Cc2ccccc2)NC1=O,inactive,–
O=C1C=C(c2ccccc2)CCC1,inactive,–
COc1ccc2c(c1)O[C@@H](c1ccc3c(c1)OCO3)[C@H](OC(=O)NCc1ccco1)C2=O,inactive,–
Cc1cc2oc(=O)cc(-c3ccccc3)c2c(C)c1/C=C/c1ccc(F)cc1,inactive,–
Cc1ccc(-c2cccc([C@H]3[C@@H]4C=CC[C@@H](C)[C@@H]4C(=O)N3Cc3ccccc3)c2)cc1,inactive,–
COc1ccc(-c2nc3c(c4c2C[C@H](c2ccccc2)OC4)CN(C(=O)C2CC2)CC3)c(C)c1,6.89% [at 10 µM],–
CC(OC(=O)CNS(=O)(=O)/C=C/c1ccccc1)C(=O)Nc1ccc(S(=O)(=O)N2CCCC2)cc1 (stereo not given),15.7% [at 10 µM],–
COc1cc2c(cc1OC)CC(=O)N(CCCN(C)C[C@H]1Cc3cc(OC)c(OC)cc31)CC2,inactive,–
CCCCCCCC/C=C\CCCCCCCC(=O)OC[C@H](CO)OC(C)=O,inactive,–
NC(=O)C1CCN(C(=O)c2ccc(-c3ccccc3)cc2)CC1,inactive,–
CC(N)(C(=O)O)c1ccc(-c2nn[nH]n2)cc1 (stereo not given),inactive,–
COC(=O)C1(C(C)=O)CC2=CC[C@H]3C(=O)N(c4ccccc4)C(=O)[C@H]3[C@@H]2Cc2ccccc2[C@@H]1C[N+](=O)[O-] (stereo not given in full),inactive,–

SMILES,cytoprotection (ATP increase),Potency
COC(=O)C1=C(C(=O)OC)[C@@H]2Nc3ccccc3[C@@]23C[C@@H](C(=O)OC)N(S(=O)(=O)c2ccc([N+](=O)[O-])cc2)C3=N1,9.32% [at 10 µM],–
COC(=O)C/C=C/[C@@H](C)[C@H](NC(=O)OCC(Cl)(Cl)Cl)c1ccccc1,inactive,–
COc1ccc(C2(C#N)CCC(C(=O)O)CC2)cc1OC1CCCC1 (stereo not given),inactive,–
CC1(OC(=O)C2CCCC2)C(=O)C=C2C=C(c3ccc(C#N)cc3)OC=C2C1=O (stereo not given),inactive,–
COC(=O)c1c(CCl)noc1C(=O)NC(C)C,inactive,–
C=CCC1CCC(=O)N2CCCC12 (stereo not given),inactive,–
CCCCC/C=C\C/C=C\C/C=C\CCCCC(=O)NCC(=O)O,inactive,–
CCCCCCCC/C=C\CCCCCCCC(=O)NCC(=O)O,inactive,–
COc1ccc(CCCOC(Cn2ccnc2)c2ccc(OC)cc2)cc1 (stereo not given),inactive,–
CC(Nc1oc(-c2ccccc2)nc1-c1ccccc1)c1ccccc1 (stereo not given),inactive,–
CCC(C)[C@@H](N)C(=O)O (stereo not given in full),inactive,–
C=C(C)C(=O)c1ccc(F)cc1,inactive,–
C=CC1=C2C=C(C3CC3)N(CC(C)C)C=C2C(=O)C(C)(OC(=O)c2ccco2)C1=O (stereo not given),-19.6% [at 10 µM],–
CC[C@H](C)[C@@H](NC(=O)O[C@@H]1C(=O)c2cc(OC)ccc2O[C@H]1c1cccc(OC)c1)C(=O)OC,inactive,–
CNC(=O)C1(C)C=CC2(CCCCC2)N1C(C)=O (stereo not given),inactive,–
O=C(Nc1cccc(C(F)(F)F)c1)c1cc(Br)cc(Br)c1O,inactive,–
N#C/C(=C\C1=C(N2CCOCC2)C(=C\c2ccccc2)/CC1)C(=O)Nc1ccccc1F,6.74% [at 10 µM],–
O=C1OCCN1C(=O)[C@H]1[C@H](c2ccc(F)cc2)C(c2ccccc2)=NN1c1ccc(Br)cc1,inactive,–
COc1ccc(-c2nc(-c3ccccc3)no2)c(OC)c1,–,5.62 µM (active)
CSCCC(=O)N1CCCC(CNC(=O)c2ccccc2Cl)C1 (stereo not given),–,2.82 µM (active)
CN(C)Cc1ccccc1C1(O)c2ccccc2CSc2ccccc21 (stereo not given),inactive,–
C[C@H](NC(=O)c1nc[nH]c1C(=O)N[C@@H](C)C(=O)OC(C)(C)C)C(=O)OC(C)(C)C,22% [at 10 µM],–

# Source: PubChem BioAssay AID1471 (National Center for Advancing Translational Sciences (NCATS), 2008)
